# In PubChem BioAssay (NCATS):
# Results filed as inconclusive are left out. A call without a number means that no potency is given here. A number with no mark means an inactive call. Active and inactive are the calls of the source. Calls come from the whole dose curve; as a rule, active = well fitted inhibition curve with a large enough effect; inconclusive = small, poorly fitted or top-dose-only effect; inactive = no such curve, though single readings can be large or run the other way. Numbered stars: 1 amine (or outer) side, 2 acyl side, 3 side chain; on linkers, the order of the positions; unused ones are H or OH. Bridge positions count the residues as written; N and C are the ends. Square brackets hold non-standard residues; d marks the D form. Peptide text beside a SMILES is read from it. I, II: the chains in the order shown. Actinocin(9to1) = Cc1c2oc3c(C)ccc(C(=O)[*:1])c3nc-2c(C(=O)[*:2])c(N)c1=O; NMeV = CN[C@H](C(=O)O)C(C)C; Sar = CNCC(=O)O
# Test: NS1 protein of Zika virus - qHTS assay to identify small molecule inhibitors in human HEK 293 cells (AID 1347053); note: nearly all actives have a fitted effect of over 55% in size
# Conditions: HEK293 ZIKV MR766 infection, NS1 TR-FRET, 24 h; series mostly up to 46.1 µM
# Outline: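 HEK 293 cells pretreated with compound for 1 h, then infected with ZIKV MR766 (MOI 0.5) for 24 h at 37 C. NS1 detected by TR-FRET with two anti-NS1 antibodies; normalized to uninfected (0%) and infected (100%) wells.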
# Potency is the fitted concentration of half-maximal effect.
Structure (SMILES),Potency,"activity change, negative = inhibition"
NC(=O)c1cc[n+](CC2=C(C(=O)[O-])N3C(=O)[C@@H](NC(=O)Cc4cccs4)[C@H]3SC2)cc1,inactive,–
NC(=NCCCCCCN=C(N)/N=C(\N)Nc1ccc(Cl)cc1)/N=C(\N)Nc1ccc(Cl)cc1,inactive,–
CC(=O)Oc1ccc(C(=C2CCCCC2)c2ccc(OC(C)=O)cc2)cc1,inactive,–
C[C@@H](CN(C)C)CN1c2ccccc2Sc2ccccc21,inactive,–
CCOc1ccc(Cc2nccc3cc(OCC)c(OCC)cc23)cc1OCC,inactive,–
O=c1[nH]c(=O)n([C@H]2C[C@H](O)[C@@H](CO)O2)cc1C(F)(F)F,inactive,–
COc1cccc2c1C(=O)c1c(O)c3c(c(O)c1C2=O)C[C@@](O)(C(C)=O)C[C@@H]3O[C@H]1C[C@H](N)[C@H](O)[C@H](C)O1,inactive,–
C#C[C@]1(OC(C)=O)CC[C@H]2[C@@H]3CCC4=C[C@@H](OC(C)=O)CC[C@@H]4[C@H]3CC[C@@]21C,inactive,–
CC(C)(CO)[C@@H](O)C(=O)NCCCO,inactive,–
O=C(CCCN1CCC(O)(c2ccc(Br)cc2)CC1)c1ccc(F)cc1,inactive,–
CCCC(=O)Nc1ccc(OCC(O)CNC(C)C)c(C(C)=O)c1 (stereo not given),inactive,–
OC[C@@H](O)[C@@H](O[C@@H]1O[C@H](CO)[C@H](O)[C@H](O)[C@H]1O)[C@H](O)[C@@H](O)CO,inactive,–
c1ccc(-c2ccc(C(c3ccccc3)n3ccnc3)cc2)cc1 (stereo not given),inactive,–
CCOC(=O)n1ccn(C)c1=S,inactive,–
NC[C@H]1O[C@H](O[C@H]2[C@H](O[C@@H]3O[C@H](CO)[C@@H](O)[C@H]3O)C(O)[C@H](N)C[C@@H]2N)[C@H](N)[C@@H](O)[C@@H]1O (stereo not given in full),–,-23.8% [at 9.2 µM]
O=S1(=O)c2cccc3cccc(c23)N1CCCN1CCN(c2ccc(F)cc2)CC1,inactive,–
CN(C)CCCOc1nn(Cc2ccccc2)c2ccccc12,inactive,–
CC/C(=C(/CC)c1ccc(O)cc1)c1ccc(O)cc1,inactive,–

Structure (SMILES),Potency,"activity change, negative = inhibition"
CC(C)(C)CC(C)(C)c1ccc(OCCOCC[N+](C)(C)Cc2ccccc2)cc1,12.6 µM (active),–
Nc1nc2ncc(CNc3ccc(C(=O)N[C@@H](CCC(=O)O)C(=O)O)cc3)nc2c(=O)[nH]1,inactive,–
Cc1cccn2c(=O)c(-c3nnn[nH]3)cnc12,inactive,–
"Cc1c2oc3c(C)ccc(C(=O)N[C@@H]4C(=O)N[C@H](C(C)C)C(=O)N5CCC[C@H]5C(=O)N(C)CC(=O)N(C)[C@@H](C(C)C)C(=O)O[C@@H]4C)c3nc-2c(C(=O)N[C@@H]2C(=O)N[C@H](C(C)C)C(=O)N3CCC[C@H]3C(=O)N(C)CC(=O)N(C)[C@@H](C(C)C)C(=O)O[C@@H]2C)c(N)c1=O (I: T[dV]P[Sar][NMeV] / II: T[dV]P[Sar][NMeV]; ester I:1-I:C, II:1-II:C; linker I:N-II:N via Actinocin(9to1))",inactive,–
Cc1c(C(N)=O)cc([N+](=O)[O-])cc1[N+](=O)[O-],inactive,–
C[C@H]1[C@H](NC(=O)/C(=N/OC(C)(C)C(=O)O)c2csc(N)n2)C(=O)N1S(=O)(=O)O (stereo in doubt),inactive,–
CCCCc1nc(Cl)c(CO)n1Cc1ccc(-c2ccccc2-c2nn[nH]n2)cc1,inactive,–
Cc1c(C)n(CCN(C)C)c2ccc(C(=O)OCCN(C)C)cc12,inactive,–
O=C(Nc1ccc(Oc2ccc(Cl)cc2)c(Cl)c1)c1cc(I)cc(I)c1O,inactive,–
CC(Cc1cccc(C(F)(F)F)c1)NCCOC(=O)c1ccccc1 (stereo not given),inactive,–
C[C@]12C=CC(=O)C=C1CC[C@@H]1[C@@H]2[C@@H](O)C[C@@]2(C)[C@H]1CC[C@]2(O)C(=O)CO,inactive,–
CCOC(=O)c1cccc(N)c1,inactive,–
CCCOC(C(=O)OC1CCN(C)CC1)(c1ccccc1)c1ccccc1,inactive,–
COC1=CC(=O)C[C@@H](C)[C@]12Oc1c(Cl)c(OC)cc(OC)c1C2=O,inactive,–
CN1CCN(C(c2ccccc2)c2ccccc2)CC1,inactive,–
Nc1ccn([C@@H]2O[C@H](CO)[C@@H](O)C2(F)F)c(=O)n1,3.16 µM (active),–
NCCCC[C@H](N[C@@H](CCc1ccccc1)C(=O)O)C(=O)N1CCC[C@H]1C(=O)O,inactive,–
